Source: ChEMBL document CHEMBL4513216, “Probing the Open Global Health Chemical Diversity Library for Multistage-Active Starting Points for Next-Generation Antimalarials” (ACS Infect Dis, 2020)
Out of some 68,000 compounds screened, about 2,700 (4%) showed an effect of 50% or more. This excerpt belongs to a sample that is enriched for strong results.

The molecules below were run on Plasmodium berghei (assay: Screen against P. berghei liver stage (PbLuc), transformed with Luciferase, at 2uM). Details: tested at 2 uM.
Assay type: functional, HepG2
CCc1nccc(CN2CCC(CNC(=O)c3occc3C)C2)n1 (configuration not stated) showed an INHIBITION of -4.04%.
Molecule CC1CCC(NC(=O)Nc2ccc(CC(=O)N(C)C)cc2)CC1 (configuration not stated) has an INHIBITION of 35.5%.
In the case of NC(=O)CCn1ccc(NC(=O)c2ccc(OCC3CC3)cc2)n1, the INHIBITION is reported as -52.01%.
In the case of Cc1cc(NCCCNS(C)(=O)=O)nc2ccccc12, the INHIBITION is reported as 20.88%.
With CCn1nc(C)c(CN(CCOC)C(=O)c2ccccc2N(C)C)c1C the INHIBITION was 15.74%.
Work on Cc1cncc(C2CCCN(C(=O)c3c[nH]c(=O)[nH]c3=O)C2)n1 (configuration not stated) yielded an INHIBITION of 50.72%.
CCn1nc(C)c2c1cnn2CCNS(=O)(=O)c1cccs1 was tested, and the INHIBITION was 61.77%.
O=C(c1cccc(Cl)c1)N1CC[C@H]2[C@H]1CCN2CC1CCOCC1 was tested, and the INHIBITION was 49.03%.
Molecule CCn1nc2c(cc1=O)CN(Cc1cc(C)on1)CC2 has an INHIBITION of 73.01%.
With CN(C)CCNC(=O)CC1CCN(c2cccnn2)CC1 the INHIBITION was -36.94%.
In the case of Cc1noc(CCCNS(=O)(=O)N2CCCC2c2ccco2)n1 (configuration not stated), the INHIBITION is reported as 41.52%.
CS(=O)(=O)c1ccc(Cl)c(C(=O)NCCC2=CCCCC2)c1 showed an INHIBITION of 6.92%.
CCn1cnnc1C1CCN(C(=O)c2c(C)oc(C)c2C)CC1 was tested, and the INHIBITION was -11.32%.
In the case of Cc1ccc(S(=O)(=O)NC(C)C#N)cc1Br (configuration not stated), the INHIBITION is reported as -29.94%.
O=C(O)c1cc2c(nc1-c1ccncc1)CCN(C1CCOC1)CC2 (configuration not stated) was tested, and the INHIBITION was -6.71%.
Molecule CN(CC(=O)Nc1ccccc1)C(=O)CN(C)c1ccc(Cl)cn1 has an INHIBITION of -35.22%.
CCc1noc(CN(Cc2cccs2)C2CC2)n1 was tested, and the INHIBITION was 7.85%.
Molecule Cc1nnc(SCC(=O)c2cc3c(cc2Cl)NC(=O)C3)o1 has an INHIBITION of 54.73%.
In the case of Cn1cccc1CN(C(=O)CC(CC(=O)O)c1cccs1)C1CC1 (configuration not stated), the INHIBITION is reported as 81.52%.
With CCCN(Cc1ccc(C#N)cc1)Cc1nnsc1Cl the INHIBITION was 20.14%.
In the case of O=C1[C@@H]2CCN(Cc3ccoc3)C[C@@H]2OCCN1Cc1cccc(F)c1, the INHIBITION is reported as 20.41%.
For CC(C)Nc1cc(N2CCC(n3cc(C4CC4)nn3)CC2)ncn1, the INHIBITION was -46.8%.
CC(C)OCCN1CCc2cncnc2C1 showed an INHIBITION of 62.51%.
Molecule Cc1ccc(-c2nc(C(=O)NCC3CCOC3)cs2)cc1 (configuration not stated) has an INHIBITION of 49.9%.
CCCn1nc2c(cc1=O)CN(Cc1ncc(C(C)(C)C)o1)CC2 showed an INHIBITION of 27.85%.
CC(C(=O)N1CCn2cncc2C1)N1C[C@@H](C)O[C@@H](C)C1 (some centres not stated) gave an INHIBITION of -28.11%.
Work on N#Cc1cccc(S(=O)(=O)N2CCCCC2C(N)=O)c1 (configuration not stated) yielded an INHIBITION of 70.24%.
With CC(Sc1nnc(C2CC2)n1CC(N)=O)c1ccc(Cl)cc1 (configuration not stated) the INHIBITION was -87.32%.
Molecule Cc1cc(C(F)(F)F)nn1CCCNC(=O)C1CCC1 has an INHIBITION of 31.12%.
For COC(=O)C(C)(C)NC(=O)C1CC(=O)N(C2CC2)C1 (configuration not stated), the INHIBITION was 5.15%.
Cc1noc(-c2ccc(N3CCCC(C(=O)N4CCSCC4)C3)nc2)n1 (configuration not stated) showed an INHIBITION of -13.24%.
For O=C(CN1CCCC1c1nc2cc(F)ccc2[nH]1)NCc1ccccn1 (configuration not stated), the INHIBITION was 57.75%.
Work on Clc1ccccc1C1(c2ccnc(-c3ccncc3)n2)CCNCC1 yielded an INHIBITION of -14.84%.
N[C@@H]1CC[C@H](C(=O)NCCn2cc(Cl)cn2)C1 gave an INHIBITION of 61.95%.
Work on O=C(c1cc2c(s1)CCC2)N1CCN(c2cnccn2)CC1 yielded an INHIBITION of -32.45%.
Work on Cc1cccc(C)c1OCC(=O)N1CCOCC1c1ncon1 (configuration not stated) yielded an INHIBITION of 29.54%.
In the case of CCOc1ccc(Cl)cc1C1CCCCN1 (configuration not stated), the INHIBITION is reported as 14.61%.
Molecule CN(CC(=O)N1CCC(N(C)c2ccccc2)CC1)c1cnccn1 has an INHIBITION of -35.47%.
Molecule CC(=O)N1CCC(C(=O)NCCN2CCCCC2)CC1 has an INHIBITION of 18.97%.
For O=C1CCCN1CCCC(=O)N1CCCC(Cc2cccnc2)C1 (configuration not stated), the INHIBITION was -11.81%.
With Cc1cc(C)n(CC2CCN(CC(O)COc3ccccc3)CC2)n1 (configuration not stated) the INHIBITION was -1.96%.
O=C(c1ccco1)N1CCC[C@]2(C[C@H](Oc3ncccc3F)CO2)C1 gave an INHIBITION of -9.69%.
O=C(c1ccncc1)N1C[C@H]2CC[C@@H](C1)N(C(=O)C1CCCC1)C2 was tested, and the INHIBITION was 63.1%.
CC(C)N1CCC(CC(=O)N(C)C(C)c2cncs2)CC1 (configuration not stated) gave an INHIBITION of 17.73%.
CN1CCN(C2COC3(CCN(Cc4ccsc4)CC3)C2)CC1 (configuration not stated) showed an INHIBITION of -0.38%.
Cn1c(CC(=O)O)c(Sc2ccccc2)c2ccccc21 gave an INHIBITION of 52.89%.
CC(=O)N1CCC(C(=O)N(CC(F)F)c2cccc(Cl)c2)CC1 gave an INHIBITION of 23.06%.
COc1ccccc1C1Cn2ccnc2CN1Cc1c[nH]nc1C (configuration not stated) gave an INHIBITION of -67.25%.
CNc1ccnc(N2C[C@H]3CC[C@@H](C2)N(CCOC)C3=O)n1 showed an INHIBITION of 40.51%.
For Cc1c(C(=O)N2CCC2(C)C)nnn1-c1cccc2cccnc12, the INHIBITION was 9.78%.
O=C(NCC1CC1)c1ccc(NC(=O)c2ccco2)cc1 was tested, and the INHIBITION was 24.44%.
For CC(C)c1cc(=O)[nH]c(-n2nc(C3CC3)cc2N)n1, the INHIBITION was 16.98%.
